Laboratory results reported in PubChem BioAssay AID651650 (Sanford-Burnham Center for Chemical Genomics, 2012).

Target: Neuropilin-1 (Homo sapiens) (UniProt O14786)
Assay: blockers of CendR peptide binding to NRP-1 – biochemical, FP and AlphaScreen panel, dose response (AID 651650)
Conditions: NRP-1 b1b2 / RPARPAR peptide binding, FP or AlphaScreen; run 1, at 100 µM (top of the series)

Neuropilin-1 (Homo sapiens), sequence (O14786 whole entry, looked up): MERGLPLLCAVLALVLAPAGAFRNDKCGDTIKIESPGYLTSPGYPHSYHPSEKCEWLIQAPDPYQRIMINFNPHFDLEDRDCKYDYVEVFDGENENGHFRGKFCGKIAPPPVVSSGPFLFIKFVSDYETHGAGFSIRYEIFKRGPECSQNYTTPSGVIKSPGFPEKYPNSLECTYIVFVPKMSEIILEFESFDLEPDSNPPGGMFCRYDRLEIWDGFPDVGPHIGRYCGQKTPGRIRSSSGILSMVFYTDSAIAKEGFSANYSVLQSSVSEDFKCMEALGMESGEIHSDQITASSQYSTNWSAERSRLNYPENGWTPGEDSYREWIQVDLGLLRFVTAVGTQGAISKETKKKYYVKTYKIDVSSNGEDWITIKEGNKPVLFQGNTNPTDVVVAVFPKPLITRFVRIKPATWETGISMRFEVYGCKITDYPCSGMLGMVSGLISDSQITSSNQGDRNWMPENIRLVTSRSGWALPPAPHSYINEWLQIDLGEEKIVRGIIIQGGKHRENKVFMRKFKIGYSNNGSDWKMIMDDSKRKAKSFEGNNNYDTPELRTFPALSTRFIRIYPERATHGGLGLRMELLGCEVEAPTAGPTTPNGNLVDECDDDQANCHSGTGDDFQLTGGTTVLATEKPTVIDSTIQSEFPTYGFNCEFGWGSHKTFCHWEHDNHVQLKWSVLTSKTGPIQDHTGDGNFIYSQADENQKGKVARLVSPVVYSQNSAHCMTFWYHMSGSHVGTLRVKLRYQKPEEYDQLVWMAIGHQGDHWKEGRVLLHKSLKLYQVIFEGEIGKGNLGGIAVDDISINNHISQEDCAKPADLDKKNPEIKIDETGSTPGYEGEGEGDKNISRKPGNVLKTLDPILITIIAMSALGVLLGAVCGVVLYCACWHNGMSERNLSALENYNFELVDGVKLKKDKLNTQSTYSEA

Row | Compound | inhibition [%]
1 | CCC(=O)Nc1cc2c3c(c1)CCC(=O)N3CCC2 | 101
2 | Cc1c(CC(=O)O)c(=O)oc2cc(OCc3ccc(F)cc3Cl)ccc12 | -12.1
3 | COC(=O)N[C@@H]1C[C@H]2[C@@H]3CC[C@H]4C[C@@H](OC)CC[C@]4(C)[C@H]3CC[C@]12C | 57.8
4 | C=CCn1c(SCC(=O)Nc2ncc(Cc3ccc(Br)cc3)s2)nnc1-c1ccncc1 | 42
5 | O=C(NCCN1CCOCC1)c1cc(-c2ccc(F)cc2)on1 | 17.9
6 | Cc1cc(NC(=O)CCC(=O)NNC(=O)c2ccc(C(C)(C)C)cc2)no1 | 102
7 | CC1(C)c2ccccc2C(=O)c2ccccc21 | -7.21
8 | NC1=NC[C@@H](Cc2ccc(O)cc2)N1CCCCC1CCCCC1 | 26.5
9 | O=Cc1ccc(-c2ccccc2C(=O)O)o1 | 51.8
10 | Cc1ccc(NC=C(S(=O)(=O)c2ccccc2)S(=O)(=O)c2ccccc2)cc1 | -22.8
11 | COc1ccc(C2CC(C(F)(F)F)n3nc(C(=O)O)c(Cl)c3N2)cc1OC (stereo unspecified) | 46.4
12 | CC(C)(C)C(=O)c1cnc(Nc2ccccc2)s1 | -10.5
13 | O=C(NNC(=O)c1ccccc1Cl)c1cccnc1 | 94
14 | O=C(CSc1nc(O)c(Cc2ccccc2)c(=O)n1-c1ccccc1)N1CCOCC1 | -18.5
15 | CCN(CC)C(=O)c1cccc(-c2csc(C(NC(C)=O)c3cccc(OC)c3)n2)c1 (stereo unspecified) | 18.7
16 | COc1cccc(C(=O)N2N=C(c3ccccc3)CC2(O)C(F)(F)F)c1 (stereo unspecified) | 35.9
17 | Cc1cccc(NC(=O)c2ccc(OCc3c(C)noc3C)cc2)c1 | 93.6
18 | O=C1CCC[C@@H]2Cc3nc4cc5c(cc4cc3[C@@H]3CCN1[C@H]23)OCO5 | 30.9
19 | Cc1nnc(SC(C)C(=O)Nc2ccc(S(=O)(=O)NC3CCCCC3)cc2)s1 (stereo unspecified) | 21.8
20 | CC(=O)NC(c1cccc(F)c1)c1nc(-c2cccc(C(F)(F)F)c2)cs1 (stereo unspecified) | 9.72
21 | Cc1cc2c(cc1C)NC(c1nc3ccccc3[nH]1)C1=C(CC(C)(C)CC1=O)N2 (stereo unspecified) | 20.6
22 | Cc1cc(C)n(-c2nnc3n2N=C(c2c[nH]c4ccccc24)CS3)n1 | 2.19
23 | COc1ccc(-c2noc(CN(C(=O)c3ccc4c(c3)OCO4)C(C)C)n2)cc1 | 27.6
24 | COC(=O)c1cccc(NC(=S)NCCC2=CCCCC2)c1 | 4.3
25 | O=C1c2cc([N+](=O)[O-])cc3cc([N+](=O)[O-])cc(c23)C(=O)N1c1ccccn1 | 17.2
26 | Cn1c(=O)c2[nH]c(NCCCN3CCOCC3)nc2n(C)c1=O | 44.2

Row | Compound | inhibition [%]
27 | Cn1c(=O)c2[nH]c(COc3ccccc3)nc2n(C)c1=O | 16.6
28 | CC1CCC(NC(=O)CSc2nncn2C)CC1 (stereo unspecified) | 19.2
29 | Cc1cn([C@H]2C[C@H](O)[C@@H](CCC(=O)NCCc3ccc4ccccc4c3)O2)c(=O)[nH]c1=O | 22.6
30 | O=C(Nc1ccc(N2CCOCC2)cc1)c1cc(-n2cnnc2)ccc1Cl | 55
31 | Cc1ccccc1S(=O)(=O)Nc1nc2ccccc2nc1NCCO | 25.8
32 | O=C(/C=C/c1ccco1)N/C(=C\c1ccccc1)C(=O)NCCc1nc2ccccc2[nH]1 | 11.8
33 | CCOc1ccc(-n2c(Cc3cc(=O)[nH]c(=O)[nH]3)nnc2SC(C)C)cc1 | 59.6
34 | Cc1cc2cc(CNC(=O)c3ccco3)ccc2n1C | 40.6
35 | COc1ccc(/C=N/NC(=O)c2nn(-c3ccc(Cl)cc3)c(=O)c3c(N)scc23)cc1 | 17.8
36 | C=CCNC(=O)c1onc(CSc2ccc(F)c(F)c2)c1C(=O)NCC=C | 38.7
37 | O=C(COc1ccc(S(=O)(=O)N2CCCC2)cc1)Nc1ccc2c(c1)OCCO2 | 34
38 | CC(C)OC(=O)CSc1nnc(-c2ccccn2)n1-c1ccccc1 | -4.4
39 | COC(=O)CCCC1=CC2=CC(=O)C(C)(OC(=O)c3cccs3)C(=O)C2=CN1CCCOC(C)C (stereo unspecified) | 93.3
40 | CCOC(=O)N1CCN(C(=O)c2cc(COc3ccc(OC)cc3Cl)on2)CC1 | 37.8
41 | Cc1ccc(C)c(-n2c(SCC(=O)NC(C(=O)O)C(C)C)nnc2-c2cccc(Cl)c2)c1 (stereo unspecified) | 46.2
42 | O=C(NCc1ccccc1)c1ccc(N2CCC3(CC2)CC(c2ccc(Cl)cc2)=NO3)c([N+](=O)[O-])c1 | 69.3
43 | CC(C)COC(=O)C1C2C=CC3(CN(C(C)c4ccc(Br)cc4)C(=O)C13)O2 (stereo unspecified) | 60.2
44 | CCC1=C(OC(=O)N(CC)CC)N2C(=O)OC(=NCC(=O)OC)[C@]2(Cc2ccccc2)[C@H]2C1=CC[C@H]1C(=O)N(CC(=O)OC)C(=O)[C@H]12 | 70.2
45 | O=C(c1ncn(Cc2ccccc2)c1C(=O)N1CCc2ccccc2C1)N1CCc2ccccc2C1 | 23
46 | COC(=O)c1ccc(Cn2nnc3c(=O)[nH]c(C4CCCN(S(=O)(=O)c5cccc(Cl)c5)C4)nc32)cc1 (stereo unspecified) | 35.3
47 | N=C1C(=O)OCC1c1cc(Cl)ccc1NC(=O)Nc1ccccc1 (stereo unspecified) | 47.4
48 | CCOC(=O)[C@@H]1[C@H]2COc3ccccc3[C@@H]2N2C(=O)N(c3ccc(Cl)cc3)C(=O)[C@]12C | 48.8
49 | O=C(/C=C/c1ccccc1)c1ccccn1 | -2
50 | NC(=O)C(c1ccc(Cl)cc1Cl)c1ncc(C(F)(F)F)cc1Cl (stereo unspecified) | 88.6
51 | Cc1ccc(C(=O)NCCCc2ccccc2)c(C)c1 | 37.1
52 | CCCNC(=O)[C@H]1N2C(=O)c3c(ccc(OC)c3OC)C2SC1(C)C (stereo partly specified) | 51.5

Row | Compound | inhibition [%]
53 | OCC[C@H]1C[C@H](O)[C@@H](O)[C@]2(CCCCO2)O1 | -5.29
54 | O=C(CSc1nnc(Cc2ccccc2)n1Cc1ccccc1)NCc1ccco1 | 8.68
55 | O=C(Nc1ccc(F)cc1)c1cc(S(=O)(=O)Nc2ccc(F)cc2)cs1 | 2.95
56 | CCn1cc(C(=O)N2CCN(C(=O)c3ccco3)CC2)c2cc(OC)c(OC)cc2c1=O | 77.9
57 | Cc1ccc(OCC(=O)Nc2ccc(C)c(S(=O)(=O)N3CCCCCC3)c2)c([N+](=O)[O-])n1 | 44.6
58 | COc1cc(OC)nc(NC(=O)COC(=O)c2cccc(Cl)c2)n1 | 98.8
59 | OCCCc1n[nH]c(=S)n1-c1ccccc1 | 31.2
60 | COc1ccc(/C=N/NC(=O)c2cc(C(C)(C)C)[nH]n2)cc1COc1ccc(F)cc1F | 26
61 | Cc1ccc(COn2c(-c3ccc(Cl)cc3Cl)nc3ncccc32)cc1 | 7.33
62 | O=C(c1ccc(-c2cccc(C(F)(F)F)c2)o1)N1CCCC(C(F)(F)F)C1 (stereo unspecified) | 3.1
63 | Cc1ccnc(N2CCC(C(=O)Nc3ccc4c(c3)OCCO4)CC2)n1 | 41.7
64 | CC(Nc1nc(-c2ccc(F)cc2)cs1)c1nc2cc(C(F)(F)F)ccc2n1CCOCCO (stereo unspecified) | 43.3
65 | Cc1ccc(-n2c(-c3ccco3)nc3c(cnn3-c3ccc(C)cc3)c2=O)cc1 | 50.3
66 | O=C(CSc1nc2ccccc2n1Cc1ccccc1Cl)N/N=C/c1ccccc1C(=O)O | 84.6
67 | CCOC(=O)Cn1c(=O)n(Cc2ccco2)c(=O)c2ccc(C(=O)NC3CCCC3)cc21 | 61
68 | Cc1cc(N/C(=N/S(=O)(=O)c2cc(F)ccc2F)c2ccccc2)n(-c2ccccc2)n1 | -9.15
69 | COc1cccc(NC(=O)CSc2nc(O)c(C)c(=O)n2-c2ccc(C)cc2)c1 | 84.9
70 | CSCCC(NC(=O)c1ccc(Cl)cc1Cl)C(=O)NCC(c1cccs1)N(C)C (stereo unspecified) | 31.9
71 | O=C(Nc1ccccc1N1CCOCC1)c1ccc(N2CCCC2=O)cc1 | 46.3
72 | NS(=O)(=O)c1cccnc1Nc1cccc(Cl)c1Cl | 14.4
73 | COc1cc(C(=O)Nc2cc3c(cc2N2CCCCC2)n(C)c(=O)n3C)cc(OC)c1OC | 57.1
74 | CCC1Nc2ncnc(N3CCCCC3)c2N(Cc2ccc(C)cc2)C1=O (stereo unspecified) | 18.8
75 | CCCS(=O)(=O)N1CCC(Cc2ccc(OC)cc2)(C(=O)OCC)CC1 | -57.8
76 | O=C(COC(=O)C1CC(=O)N(Cc2ccccc2)C1)Nc1ccccc1F (stereo unspecified) | 56.9
